SENP8 block-1 – SENP8 protease inhibitors, primary screen, biochemical, luminescence; 330,000 tested, 1.2% active; Sentrin-specific protease 8 (Homo sapiens), Q96LD8; inhibition, % at 10 µM; purified SENP8, Z-RLRGG-aminoluciferin cleavage; in the data active = inhibition above about 50%
SENP7 inh – SENP7 protease inhibitors, primary screen, biochemical, luminescence, uHTS; Sentrin-specific protease 7 (Homo sapiens), Q9BQF6; recombinant SENP7, Z-RLRGG-aminoluciferin luminescence, 40 min; inhibition, % at 5 µM; 330,000 tested, 1.5% active;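 active = inhibition above about 50% at the single test dose, limit read from the data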
PPC-1+TRAIL kill – compounds killing PPC-1 cancer cells with TRAIL present, primary screen, TRAIL potentiator project, ATPLite luminescence, uHTS; PPC-1 cells + TRAIL, ATPLite viability luminescence; cell killing (% activity), % at 4 µM or 5 µM; AID 1443, 2008; 220,000 tested, 0.41% active;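 active = cell killing above 50% in the first pass at 4 µM, then a duplicate retest at 5 µM averaging 50% or more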
C8 TRAIL sens – viability loss with TRAIL in NB7+C8 cells, primary screen, TRAIL sensitizer project, cell-based, ATPlite luminescence; inhibition (viability loss, TRAIL sensitization), % at 10 µM; 360,000 tested, 1% active;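 active = compounds causing at least 50% loss of cell viability in the single-dose screen, relative to plate controls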
SENP6 inh – SENP6 protease inhibitors, primary screen, biochemical, luminescence, uHTS | Sentrin-specific protease 6 (Homo sapiens), Q9GZR1 | Recombinant SENP6 catalytic domain, aminoluciferin luminescence | inhibition, % at 10 µM | 330,000 tested, 1.8% active | AID 2599, 2010;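 active = inhibition above about 50% at the single tested dose, limit read from the data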
Target sequence (Q9GZR1 628-1112 limits assumed): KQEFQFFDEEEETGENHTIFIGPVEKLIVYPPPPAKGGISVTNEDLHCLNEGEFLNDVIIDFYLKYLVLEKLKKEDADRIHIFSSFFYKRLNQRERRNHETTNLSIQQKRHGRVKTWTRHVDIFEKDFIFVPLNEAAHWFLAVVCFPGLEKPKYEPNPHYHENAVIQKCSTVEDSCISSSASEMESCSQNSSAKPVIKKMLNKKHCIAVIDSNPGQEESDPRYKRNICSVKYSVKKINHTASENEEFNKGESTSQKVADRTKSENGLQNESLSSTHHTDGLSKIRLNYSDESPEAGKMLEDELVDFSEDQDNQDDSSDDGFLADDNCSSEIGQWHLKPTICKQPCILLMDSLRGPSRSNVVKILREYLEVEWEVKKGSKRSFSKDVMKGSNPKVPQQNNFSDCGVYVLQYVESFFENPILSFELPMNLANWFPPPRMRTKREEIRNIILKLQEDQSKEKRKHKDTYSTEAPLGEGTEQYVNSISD
SENP8 block-2 – human SENP8 protease inhibitors, primary screen, biochemical, fluorescence, Nedd8 protein substrate, uHTS; recombinant SENP8; inhibition, % at 20 µM; 360,000 tested, 0.64% active; in the data active = inhibition mostly above about 40%, no sharp cut-off; inactive = mostly below about 27%
Hits are given with their value; n = inactive; x = no result shown. In the library only some 3% were active in any assay of this set; here they are far more common.

SMILES	SENP8 block-1	SENP7 inh	PPC-1+TRAIL kill	C8 TRAIL sens	SENP6 inh	SENP8 block-2
CCCOc1ccc(/C=C2\SC(=S)N(CC3CCCO3)C2=O)cc1 (stereo not given)	n	n	n	n	n	48.9
Cc1cc2nc(-c3cccc(Cl)c3)c(CC(C)(C)C)n2c(C)c1Br	x	x	x	n	x	n
COc1cccc(CNC(=O)[C@@H]2CCCN2C(=O)[C@H]2CCCCN2C(=O)c2ccccc2C)c1	x	x	x	n	x	n
CCc1ccc2nc(N(CCCN(C)C)C(=O)c3ccc(S(=O)(=O)N4CCCc5ccccc54)cc3)sc2c1	n	n	x	68	n	n
COC(=O)c1cc(C)nc2c1C(=O)C(=O)C=C2N1CCOCC1	98.3	93.2	x	92.1	90.4	111.0
O=C(Nc1ccc(OCC(=O)N2CCOCC2)cc1)c1ccccc1F	n	n	x	61	n	n
N#CC1=C(N)C(C#N)(C#N)[C@H](c2ccoc2)[C@H]2CN(Cc3ccccc3)CC=C12	84.0	77.1	n	n	91.4	n
Cc1ccc(-c2nnc(/C=C/c3ccccc3)o2)cc1	n	n	n	n	76	n
Cc1nc(NCCOc2ccccc2)sc1C(=O)Nc1ccccc1	63	84	n	n	76	n
COc1ccc(N2CCN(CCNC(=O)CCCn3c(=O)[nH]c4cc(Cl)ccc4c3=O)CC2)cc1	n	n	n	n	n	53
COc1ccc2cc1Oc1ccc(cc1)C[C@H]1c3c(cc(OC)c4c3Oc3c(ccc5c3[C@H](C2)N(C)CC5)O4)CCN1C	n	n	x	87.7	n	n
COc1ccc(C(CC(=O)c2ccc(C)cc2)C(C#N)C#N)cc1OC (stereo not given)	n	n	n	n	n	n
Cc1onc(C(=O)N2CCN(C(c3ccccc3)c3ccccc3)CC2)c1[N+](=O)[O-]	n	n	n	91	n	n
OC(CN1CCN(Cc2ccccc2)CC1)c1ccc(F)cc1 (stereo not given)	n	n	58	n	n	n
COc1ccccc1NC(=O)CC1S/C(=N/N=C2\CCCc3ccccc32)NC1=O (stereo not given)	n	n	n	n	n	n
CCCCn1c(SCC(=O)Nc2nnc(CC)s2)nc2c1c(=O)n(C)c(=O)n2C	n	n	n	64.3	n	n
O=C(Nc1cccc(C(=O)O)c1)Nc1cccc2ccccc12	n	n	x	n	n	n
CCN(CC)c1ccc(/C=C(\C#N)c2ccccn2)cc1	88.0	87.8	62.1	81.1	83.7	n
Cc1ccc2nc(-c3ccc(NC(=O)C(C)Sc4nncs4)cc3)sc2c1 (stereo not given)	n	n	x	52	n	n
Cc1ccc2oc(-c3ccc(C)c(NC(=O)Cc4cccs4)c3)nc2c1	n	n	n	n	n	n
COC(=O)c1c(C)[nH]c(C(=O)OCC(=O)N(CC(C)C)c2c(N)n(Cc3ccccc3)c(=O)[nH]c2=O)c1C	n	n	x	n	n	n
COc1ccccc1/C=C/C1(C(=O)NC2CCCC2)CC(=O)N1c1ccc(F)cc1 (stereo not given)	n	n	n	92	n	n
COc1cccc2sc(N(CCCN(C)C)C(=O)COc3ccc(Cl)cc3)nc12	n	n	n	n	n	n
COc1ccc(C(=O)CCc2ccccc2)cc1	n	n	x	n	n	n
CCC(C)c1ccc(O)c(NC(=S)NC(=O)c2cccs2)c1 (stereo not given)	x	x	x	58.3	x	n
SMILES	SENP8 block-1	SENP7 inh	PPC-1+TRAIL kill	C8 TRAIL sens	SENP6 inh	SENP8 block-2
CCCCNC(=O)C1(C)CCCCN1Cc1ccccc1-c1ccccc1 (stereo not given)	x	x	x	n	x	n
Cc1cccc(NC(=O)c2c(O)c3ccccc3[nH]c2=O)c1	n	n	x	n	n	n
O=C1CC(N2CCc3ccccc32)C(=O)N1c1ccc(F)cc1 (stereo not given)	n	n	x	n	n	n
CCN(CC)c1ccc(/C=N/NC(=O)c2ccccn2)cc1	n	n	n	64.6	n	n
Cc1ccccc1Nc1nn2c(=O)c3ccccc3nc2s1	n	n	n	49.9	n	n
Cc1ccc(NC(=O)c2cc(-c3ccco3)on2)cc1	n	n	n	n	n	n
CC(=O)CSc1ccc(-c2nc3cc(C)c(C)cc3[nH]2)cn1	n	n	x	78.0	n	n
C=CCOc1ccc(/C=C2\SC(=S)N(C(C(=O)O)c3ccccc3)C2=O)cc1 (stereo not given)	x	x	n	n	x	42
Nc1[nH][nH]c(=O)c1N=Nc1cccc(Cl)c1	n	n	n	n	n	n
CN1/C(=C\C(=O)C[n+]2ccc(C(=O)c3ccccc3)cc2)C(C)(C)c2ccccc21	n	n	n	55	n	n
COc1ccc(Cl)cc1NC(=O)CN(C)C1CCCCC1	n	n	n	n	n	n
O=C(N/N=C/c1ccc[nH]1)c1ccc(COc2cccc3cccnc23)cc1	n	n	n	63.3	n	n
CCn1c(COc2ccccc2)nnc1SCC(=O)NC1CC1	n	n	x	n	n	n
O=C(/C=C/c1cccc(Cl)c1)c1ccc([N+](=O)[O-])o1	n	n	x	68	n	n
COc1ccc(-n2nc3cc(C)c(NC(=O)C(C)C)cc3n2)cc1	x	x	n	x	x	x
O=C(CSc1nc2ccccc2n1S(=O)(=O)c1ccccc1)N1CCCC1	n	n	n	n	n	n
CCc1c(C)[nH]n(-c2nc(-c3ccccc3)cs2)c1=O	n	n	n	n	n	n
Cc1ccnc(NC(=O)CNC(=O)c2cccs2)c1	n	n	x	n	n	n
Cc1ccc2c(c1C)-c1c(ccc(C)c1C)C(=O)C2=O	x	x	x	58	x	n
Cc1ccc(C(=O)NNC(=O)c2ccccc2O)cc1S(=O)(=O)N1CCCCC1	n	n	x	n	n	n
O=C(N/N=C/c1ccc2cccnc2c1)c1ccco1	n	n	n	61.2	n	n
Cc1nc2c(-c3ccc(F)cc3)cnn2c(N)c1-c1ccc(F)cc1	n	n	x	52.8	n	n
COC(=O)c1c(-c2ccc(F)cc2)csc1NC(=O)c1ccco1	n	n	n	n	n	n
Fc1ccc(/C=N/Nc2nnnn2-c2ccccc2)cc1	n	n	n	n	n	n
O=C(NCc1ccco1)/C(=C\c1cccnc1)NC(=O)c1ccccc1F	n	n	n	n	n	n
CCN(CC)c1ccc(N=Cc2ccc([N+](=O)[O-])o2)cc1	n	n	53	n	n	n
O=S(=O)(Nc1ccc(O)c2ccccc12)c1ccc(Br)cc1	n	n	x	x	62	x
CC(=O)N1CCc2c(sc(NC(=O)c3ccc([N+](=O)[O-])o3)c2C(N)=O)C1	x	x	x	62	x	n

High-throughput results (PubChem)
